Screening data from PubChem.
Rows were chosen to be rich in hits. Some 2.4% of all compounds tested hit in one or more screens of this group.
Pol kappa inh-1 – DNA polymerase kappa (human) inhibition | Q9UBT6 | purified Pol kappa, fluorescent DNA synthesis assay, 10 min | Potency, µM (titrated, usually from 107 µM), for inactives: top-dose activity, negative = inhibition, most hits filed as inhibitors | actives 0.53% (n = 400,000); note: potency is the fitted concentration of half-maximal effect; % is set by controls: 0 for no effect and ±100 for the full control effect
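Pol kappa 10 nM + cpd, 15 min RT; start w/ substrate 50 nM final; fluorescence kinetic read, 0 and 10 min. Neg ctrl: buffer, no enzyme.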
POLB inh – inhibitors of human DNA polymerase beta; Potency, µM (titrated, usually from 114 µM), without a hit: at the top dose activity change, negative = inhibition, hits mostly inhibitors; P06746; actives 1.3% (n = 340,000); Pol beta primer extension/strand displacement, fluorescence kinetic; note: potency is the fitted concentration of half-maximal effect; % is set by controls: 0 for no effect and ±100 for the full control effect
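10 nM enzyme + cpd, 15 min RT; start with substrate 50 nM final; read 0 min and after 10 min RT. Corrected, normalized data; 4-parameter Hill curve fit.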
POLI inh – blocks human DNA polymerase iota activity | Pol iota fluorescent replication assay, 10 min | Potency, µM (titrated, usually from 115 µM), inactives show at the highest dose activity, negative = inhibition, hits mostly inhibitors | actives 1% (n = 390,000); note: potency is the fitted concentration of half-maximal effect
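Fluorescent replication assay read twice, at 0 min and 10 min after adding 50 nM (final) substrate. Enzyme (10 nM) and compounds were first incubated 15 min at room temperature; enzyme-free buffer wells were negative controls.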
Pol eta inh-1 – DNA polymerase eta (human) inhibition; Potency, µM (top dose mostly 114 µM), inactives show top-dose activity change, negative = inhibition, most hits filed as inhibitors; actives 1.2% (n = 390,000); Q9Y253; recombinant Pol eta, fluorescent DNA replication assay; note: potency is the fitted concentration of half-maximal effect; % is set by controls: 0 for no effect and ±100 for the full control effect
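Fluorescent replication assay: 50 nM final substrate added after a 15 min room-temperature compound preincubation with 10 nM enzyme. Signal taken at 0 min and again at 10 min.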
FEN1 inh – blocks human flap endonuclease 1. P39748. Recombinant FEN1 flap cleavage, fluorescence, 15 min. Potency, µM (highest dose often 114 µM), for the others: top-dose activity change, negative = inhibition, most hits filed as inhibitors. actives 0.35% (n = 390,000). AID 588795; note: potency is the fitted concentration of half-maximal effect; % is set by controls: 0 for no effect and ±100 for the full control effect; nearly all actives have a fitted effect of over 65% in size
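Steps: FEN1 (10 nM) dispensed; compound added by pin tool; 15 min at room temperature; substrate added to 50 nM final; reads at 0 min and 15 min; data normalized and fitted (four-parameter Hill).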
WRN helicase inh – WRN helicase (human) inhibition. actives 0.46% (n = 360,000). Potency, µM (doses to about 114 µM), for the others: at the top dose activity change, negative = inhibition, hits mostly inhibitors. WRN helicase unwinding, fluorescent forked duplex, kinetic. Q14191; note: potency is the fitted concentration of half-maximal effect; % is set by controls: 0 for no effect and ±100 for the full control effect; nearly all actives have a fitted effect of over 55% in size
Target sequence (Q14191 whole entry, looked up): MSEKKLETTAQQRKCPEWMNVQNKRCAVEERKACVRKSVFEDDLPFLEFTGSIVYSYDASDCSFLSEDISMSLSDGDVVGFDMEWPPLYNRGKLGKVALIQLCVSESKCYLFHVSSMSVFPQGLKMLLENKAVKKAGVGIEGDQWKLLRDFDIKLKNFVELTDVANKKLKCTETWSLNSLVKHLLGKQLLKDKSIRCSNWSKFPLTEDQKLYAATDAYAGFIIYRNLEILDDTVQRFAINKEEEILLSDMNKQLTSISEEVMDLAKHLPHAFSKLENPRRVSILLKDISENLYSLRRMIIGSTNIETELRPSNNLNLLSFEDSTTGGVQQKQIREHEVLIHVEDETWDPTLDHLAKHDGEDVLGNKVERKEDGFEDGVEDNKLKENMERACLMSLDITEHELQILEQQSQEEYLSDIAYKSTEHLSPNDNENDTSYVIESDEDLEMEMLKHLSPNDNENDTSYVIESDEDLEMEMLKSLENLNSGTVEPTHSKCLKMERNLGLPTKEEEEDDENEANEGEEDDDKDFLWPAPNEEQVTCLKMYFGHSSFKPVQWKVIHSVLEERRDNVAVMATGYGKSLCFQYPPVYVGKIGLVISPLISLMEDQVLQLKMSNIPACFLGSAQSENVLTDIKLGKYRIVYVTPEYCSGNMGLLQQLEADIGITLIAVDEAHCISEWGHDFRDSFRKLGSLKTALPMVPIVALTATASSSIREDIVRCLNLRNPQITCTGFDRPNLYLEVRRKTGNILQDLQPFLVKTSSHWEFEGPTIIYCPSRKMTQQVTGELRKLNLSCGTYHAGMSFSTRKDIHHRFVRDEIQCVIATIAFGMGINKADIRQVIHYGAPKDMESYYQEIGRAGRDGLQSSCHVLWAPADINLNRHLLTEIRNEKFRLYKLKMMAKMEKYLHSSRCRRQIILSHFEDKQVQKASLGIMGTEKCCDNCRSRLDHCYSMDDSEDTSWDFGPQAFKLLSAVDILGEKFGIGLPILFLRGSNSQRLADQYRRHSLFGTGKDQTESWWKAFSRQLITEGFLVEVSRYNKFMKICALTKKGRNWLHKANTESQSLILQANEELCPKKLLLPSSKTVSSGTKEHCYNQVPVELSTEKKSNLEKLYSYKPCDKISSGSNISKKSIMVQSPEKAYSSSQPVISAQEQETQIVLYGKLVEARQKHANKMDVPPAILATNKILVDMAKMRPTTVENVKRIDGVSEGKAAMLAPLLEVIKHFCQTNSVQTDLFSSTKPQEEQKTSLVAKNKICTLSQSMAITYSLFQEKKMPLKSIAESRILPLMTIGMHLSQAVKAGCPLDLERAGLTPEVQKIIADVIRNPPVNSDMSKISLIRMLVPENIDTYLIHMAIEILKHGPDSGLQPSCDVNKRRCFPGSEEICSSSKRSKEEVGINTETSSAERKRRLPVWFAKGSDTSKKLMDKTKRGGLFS
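Kinetic fluorescence helicase assay: unwinding of a quenched forked DNA duplex (100 nM final) with 2 mM ATP final raises red fluorescence (525/598 nm). Compounds sat 15 min at room temperature with 20 nM WRN beforehand.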
TbPGK inh – validation of Trypanosoma brucei phosphoglycerate kinase inhibitors. shares compounds with Pol kappa inh-1. TbPGK coupled GAPDH assay, Kinase-Glo luminescence. Potency, µM (top dose mostly 57.5 µM), for the others: at the top dose activity change, negative = inhibition, hits mostly inhibitors. actives 79% (n = 500); note: potency is the fitted concentration of half-maximal effect; % is set by controls: 0 for no effect and ±100 for the full control effect; nearly all actives have a fitted effect of over 65% in size
POLI cherry-pick – Human Pol iota inhibitor confirmatory assay; Potency, µM, actives largely listed as inhibitors; shares compounds with Pol kappa inh-1; actives 77% (n = 1,500); Pol iota primer extension, TAMRA/BHQ fluorescence; note: potency is the fitted concentration of half-maximal effect
GALK inh confirm – confirmation of human galactokinase (GALK) inhibitors; shares compounds with Pol eta inh-1; purified GALK, Kinase-Glo ATP depletion luminescence; Potency, µM (highest dose often 115 µM), without a hit: at the highest dose activity, negative = inhibition, actives largely listed as inhibitors; actives 70% (n = 150)
GALK redox cs – counter-screen for GALK inhibitors: redox cycling H2O2 generation | shares compounds with Pol eta inh-1 | Phenol red-HRP H2O2 redox cycling, absorbance 600 nm | Potency, µM (top dose mostly 115 µM), inactives show at the top dose activity change, negative = H2O2 signal, hits mostly inhibitors | actives 40% (n = 150) | AID 2035
HEK293 viability – counter-screen for GALK inhibitors: HEK293 cell cytotoxicity. Potency, µM (doses to about 46.1 µM), without a hit: at the top dose activity change, negative = cytotoxicity, hits mostly inhibitors. HEK-293 viability, ATP luminescence (CellTiter-Glo), 24/48 h. shares compounds with Pol eta inh-1. actives 10% (n = 170). AID 2547; note: potency is the fitted concentration of half-maximal effect; % is set by controls: 0 for no effect and ±100 for the full control effect
Pol kappa inh-2 – Pol kappa (human) inhibition, cherry-pick confirmation; shares compounds with Pol eta inh-1; purified Pol-kappa, fluorescent strand-displacement substrate; Potency, µM, most hits filed as inhibitors; actives 76% (n = 920); AID 720501; note: potency is the fitted concentration of half-maximal effect
Pol eta inh-2 – Pol eta (human) inhibition, cherry-pick confirmation | actives 64% (n = 2,600) | Pol eta primer extension, TAMRA/BHQ fluorescence, 10 min | shares compounds with Pol eta inh-1 | AID 720502 | Potency, µM, usual class: inhibitors; note: potency is the fitted concentration of half-maximal effect
Numbers without * were called inactive; ? = inconclusive; / = no result given; [ ] = remark or other dose. Calls come from the whole dose curve; as a rule, active = well fitted curve in the direction sought with a large enough effect; inconclusive = small, poorly fitted or top-dose-only effect, or another doubt; inactive = no such curve, though single readings can be large; an effect the other way counts as inactive or inconclusive.

SMILES | Pol kappa inh-1 | POLB inh | POLI inh | Pol eta inh-1 | FEN1 inh | WRN helicase inh | POLI cherry-pick | Pol eta inh-2 | others
CCOC(=O)C1=C(COC(=O)/C=C/c2ccco2)NC(=O)NC1C (stereo unspecified) | 50.1µM* | / | 14.1µM* | 11.2µM* | 4.3% | ? | 18.9* | 26.9*
CCN(CC)c1ccc2c(c1)oc(=O)c1c(Cl)cc(=O)oc12 | ? | -14.6% | 14.1µM* | 14.1µM* | -21.5% | -9.3%[57.1 µM] | ? | ?
Cc1nnc(N2C(=O)c3oc4ccccc4c(=O)c3C2c2ccco2)s1 (stereo unspecified) | ? | 20µM* | ? | ? | -26.4% | ? | ? | ?
CC(C)[C@H](NC(=O)[C@H](CCCCN)NC(=O)[C@@H](NC(=O)[C@@H]1CCCN1C(=O)[C@H](CCCN=C(N)N)NC(=O)[C@H](CCCN=C(N)N)NC(=O)[C@H](CCCCN)NC(=O)[C@H](CCCCN)NC(=O)CNC(=O)[C@@H](NC(=O)[C@@H]1CCCN1C(=O)[C@@H](N)CCCCN)C(C)C)C(C)C)C(=O)N[C@@H](Cc1ccc(O)cc1)C(=O)N1CCC[C@H]1C(=O)O | 12.9%[60.1 µM] | / | / | / | / | / | / | /
COc1ccc(NC(=O)c2cnc3cc(C)ccn3c2=O)c(OC)c1 | 7.2% | 14.2% | 34.8% | -14.5% | -1.6% | / | / | /
CCCN1CCN(CCNC(=O)Nc2ccc(OC)c(OC)c2)CC1 | -11.3% | 1.4% | 4.9% | -20.5% | 0.7% | / | / | /
Cc1ccc(/C=C2/C(=O)c3ccc(C(=O)O)cc3C2=O)o1 | 5.01µM* | 25.1µM* | ? | 3.98µM* | 25.1µM* | 12.6µM* | 23.8* | 8.49* | Pol kappa inh-2=10.6*
Cc1nn(C(C)C(=O)NC2C(=O)N3C(C(=O)O)=C(CSc4nnnn4C)CSC23)cc1Cl (stereo unspecified) | ? | 25.1µM* | 15.8µM* | 20µM* | -1.3% | -11.6%[11.6 µM] | / | ? | TbPGK inh=-25.2%
C=CCNC(=O)c1ccc(Cn2c(=S)[nH]c3cc4c(cc3c2=O)OCO4)cc1 | 79.4µM* | -14.1% | 20µM* | ? | ? | ? | 67* | / | Pol kappa inh-2=47.4*
C/C(=N\Nc1ccc(Cl)c(C(=O)O)c1)c1ccc[nH]1 | 44.7µM* | 31.6µM* | 44.7µM* | 14.1µM* | -31.7% | ? | 53.2* | 26.9*
CCCCCC(=O)Cc1cc(O)cc(O)c1C(=O)Oc1cc(CC(=O)CCCCC)c(C(=O)O)c(OC)c1 | -11.2%[60.1 µM] | / | / | / | / | / | / | /
CCCCC1CCC(C(=O)N2CC(=O)Nc3ccc(C)cc3C2c2ccc(F)cc2)CC1 (stereo unspecified) | -21.2% | 0.9% | 54.1% | -13.9% | -7.3% | / | / | /
CN(Cc1ccco1)c1ncnc2ccc(-c3ccoc3)cc12 | ? | / | 28.2µM* | -26.3% | -21.8% | / | 16.8* | 37.9* | Pol kappa inh-2=16.8*
Cc1ccc(-c2cc(C(F)(F)F)n3nc(-c4ccc(Cl)cc4)cc3n2)cc1 | -27.8% | -4.1% | 28.7% | -9.0% | 3.9% | / | / | /
CC(C)(C)c1ccc(S(=O)(=O)c2cnc(SCC(=O)Nc3ccc(F)c(Cl)c3)[nH]c2=O)cc1 | ? | 79.4µM* | ? | 28.2µM* | 50.1µM* | / | ? | ?
Cc1ccc(-c2nnc3ccc(SCC(=O)c4ccccc4)nn23)cc1 | -14.8% | / | -8.5% | / | -13.2% | / | / | /
Cc1ccc(OCC(=O)Nc2ccc3nc(SCC(=O)N4CCOCC4)sc3c2)cc1C | -2.0% | -9.4% | 34.1% | -22.1% | 1.1% | / | / | /
C/C(N)=C(/C#N)C(=O)CSc1nnc(Nc2c(C)cccc2C)s1 | 79.4µM* | ? | ? | 17.8µM* | -19.3% | ? | ? | 47.8*
O=C(CSc1nnc(SCc2ccccc2)s1)N/N=C/C=C/c1ccco1 | 25.1µM* | 10µM* | 14.1µM* | 2.82µM* | ? | 39.8µM* | 15* | 19* | Pol kappa inh-2=15*
Cc1ccc(C(=O)CSc2nnc(-c3ccco3)n2C)cc1 | -18.7% | 59.6% | 21.3% | -3.5% | 1.1% | ? | / | /
O=S(c1ccccc1)c1ccc2nnnn2n1 (stereo unspecified) | 3.2%[60.1 µM] | / | / | / | / | / | / | /
NS(=O)(=O)c1ccc(NC(=O)C2Cc3ccccc3CN2C(=O)c2ccco2)cc1 (stereo unspecified) | 79.4µM* | 28.2µM* | 20µM* | 20µM* | -8.9% | ? | ? | 67.5*
CCc1ccc(C(=O)c2cn(CC(=O)Nc3ccc4c(c3)OCO4)c3ccc(CC)cc3c2=O)cc1 | -4.6% | 4.47µM* | -93.7% | 89.1µM* | 3.2% | / | 42.3* | ?
NS(=O)(=O)c1ccc(NC2=CC(=O)C(=O)c3ccccc32)cc1 | -17.2% | ? | ? | ? | -34.1% | ? | ? | ? | GALK inh confirm=14.9µM*;GALK redox cs=10.6µM*;HEK293 viability=6.6%
Cc1cc(SCC(=O)Nc2ccc3[nH]c(=O)[nH]c3c2)nc2ccccc12 | -3.8% | / | ? | 39.8µM* | -9.1% | ? | 59.7* | / | Pol kappa inh-2=?
CC(=O)Nc1ccc(S(=O)(=O)N(C)CC(=O)OCC(=O)N2CCN(C(=O)c3ccco3)CC2)cc1 | ? | / | 39.8µM* | 28.2µM* | 1.3% | -15.2%[11.6 µM] | ? | 75.7*
CC1=NN(c2ccc(C)c(C)c2)C(=O)C1C(c1cccc(O)c1)C1C(=O)N(c2ccc(C)c(C)c2)N=C1C (stereo unspecified) | -3.6% | -5.8% | ? | -12.7% | ? | ? | / | /
Cc1ccc(/C=C/c2nc3ccccc3s2)s1 | -8.3% | -7.1% | 24.3% | -10.7% | -14.6% | -3.5%[57.1 µM] | / | /
